Among the data in PubChem BioAssay AID1159580 (chemical genetic matrix, 2015) are normalized growth values, retold here.

This experiment in a line: chemical genetic growth profiling, strain panel (AID 1159580).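 Note: tested at 20 µM; growth read once vehicle control cultures reached saturation at 30 °C; 1 = growth at the plate median or of vehicle wells; lower values mean less growth of the strain.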 The conditions noted are these: growth OD.
Setting [1] is: S. cerevisiae deletion strains, locus YHR030C, strain SLT2, hits give low values.
[2] abbreviates: S. cerevisiae deletion strains, locus YAL013W, strain DEP1, hits give low values.
[3] abbreviates: S. cerevisiae deletion strains, locus YBR229C, strain ROT2, hits give low values.
The mark [4] stands for this setting: S. cerevisiae deletion strains, locus YDL101C, strain DUN1, hits give low values.
Where [5] appears, read: S. cerevisiae deletion strains, locus YDR150W, strain NUM1, hits give low values.
The mark [6] stands for this setting: S. cerevisiae deletion strains, locus YEL061C, strain CIN8, hits give low values.
Setting [7] is: S. cerevisiae deletion strains, locus YGR078C, strain PAC10, hits give low values.
Where [8] appears, read: S. cerevisiae deletion strains, locus YHR087W, strain rtc3, hits give low values.
[9] abbreviates: S. cerevisiae deletion strains, locus YJR043C, strain POL32, hits give low values.
[10] abbreviates: S. cerevisiae deletion strains, locus YJR075W, strain HOC1, hits give low values.
[11] abbreviates: S. cerevisiae deletion strains, locus YLR039C, strain RIC1, hits give low values.
Where [12] appears, read: S. cerevisiae deletion strains, locus YLR058C, strain SHM2 (second series), hits give low values.
Where [13] appears, read: S. cerevisiae deletion strains, locus YLR085C, strain ARP6, hits give low values.
The mark [14] stands for this setting: S. cerevisiae deletion strains, locus YLR262C, strain YPT6, hits give low values.
Setting [15] is: S. cerevisiae deletion strains, locus YML094W, strain GIM5, hits give low values.
The mark [16] stands for this setting: S. cerevisiae deletion strains, locus YMR219W, strain ESC1, hits give low values.
Setting [17] is: S. cerevisiae deletion strains, locus YNL153C, strain GIM3, hits give low values.
Where [18] appears, read: S. cerevisiae deletion strains, locus YNL298W, strain CLA4 (second series), hits give low values.
[19] abbreviates: S. cerevisiae deletion strains, locus YNL322C, strain KRE1, hits give low values.
The mark [20] stands for this setting: S. cerevisiae deletion strains, locus YNR030W, strain Alg12, hits give low values.
Where [21] appears, read: S. cerevisiae deletion strains, locus YPL055C, strain LGE1, hits give low values.
Setting [22] is: S. cerevisiae deletion strains, locus YPL241C, strain CIN2, hits give low values.
Setting [23] is: S. cerevisiae deletion strains, locus YPR135W, strain CTF4, hits give low values.

The campaign covered roughly 5,500 compounds. About 2,000 (36%) were called active. Roughly 18% stayed inconclusive and do not appear here. Some of the results follow. Unmarked numbers belong to inactive results. Cut-off read from the data, not from the text of the source: active = normalized growth mostly below about 0.91 (no sharp cut-off); inconclusive = no clear call, values can overlap the other calls; inactive = mostly above about 0.92.

In the case of `C[C@]12CCc3occc3C1CC[C@@]13C[C@@H](CCC12)[C@@](O)(CO)C3` (stereo partly specified), the normalized growth under setting [1] was 0.934; the normalized growth (S. cerevisiae deletion strains, locus YHR079C, strain IRE1, hits give low values) was 0.961; the normalized growth (S. cerevisiae deletion strains, locus YJL095W, strain BCK1, hits give low values) was 0.948; the normalized growth (S. cerevisiae deletion strains, locus YJR066W, strain TOR1, hits give low values) is 0.909; the normalized growth (S. cerevisiae deletion strains, locus YLR113W, strain HOG1, hits give low values) is 0.873; the normalized growth (S. cerevisiae deletion strains, locus YNL183C, strain NPR1, hits give low values) was 0.91. The normalized growth is 0.911 (S. cerevisiae deletion strains, locus YOR231W, strain MKK1, hits give low values) and 0.924 (S. cerevisiae deletion strains, locus YPL256C, strain CLN2, hits give low values).

In the case of `Nc1ccc(Sc2cc(Cl)ccc2Cl)nc1`, the normalized growth by setting is: under setting [2], 0.947; under setting [3], 0.906 (active); (S. cerevisiae deletion strains, locus YCL061C, strain MRC1, hits give low values) 0.958; under setting [4], 0.963; under setting [5], 0.843; under setting [6], 0.916. The normalized growth by setting is: under setting [7], 0.911 (active); under setting [1], 0.341 (active); under setting [8], 0.898 (active); (S. cerevisiae deletion strains, locus YJL187C, strain SWE1, hits give low values) 0.928 (active); under setting [9], 0.932; under setting [10], 0.827 (active). Besides, the normalized growth is 0.762 (active) (S. cerevisiae deletion strains, locus YKL190W, strain CNB1, hits give low values); 0.398 (active) under setting [11]; 0.929 (active) under setting [12]; 0.383 (active) under setting [13]; 0.348 (active) under setting [14]; 0.828 (active) under setting [15]. The normalized growth by setting is: under setting [16], 0.958; (S. cerevisiae deletion strains, locus YMR307W, strain GAS1, hits give low values) 0.454 (active); under setting [17], 0.934; under setting [18], 0.781 (active); under setting [19], 0.97; under setting [20], 0.785 (active). Further, the normalized growth by setting is: (S. cerevisiae deletion strains, locus YOL006C, strain TOP1, hits give low values) 0.594 (active); under setting [21], 0.99; under setting [22], 0.737 (active); under setting [23], 0.497 (active).

On to `Cc1noc(C)c1C(=O)N1CCOCC1`, for which the normalized growth is, setting by setting: under setting [2], 1; under setting [3], 0.998; under setting [4], 1; under setting [5], 0.971; under setting [6], 1.01; under setting [7], 1. The normalized growth reads like this: under setting [1], 1.07; under setting [8], 1; under setting [9], 1; under setting [10], 1; under setting [11], 1.03; under setting [12], 1. Besides, the normalized growth was 1.04 under setting [13]; 1.01 under setting [14]; 1.02 under setting [15]; 0.993 under setting [16]; 0.982 (S. cerevisiae deletion strains, locus YMR263W, strain SAP30, hits give low values); 0.996 under setting [17]. Besides, the normalized growth is 1.02 under setting [18]; 0.995 under setting [19]; 1.02 under setting [20]; 1 under setting [21]; 1.06 under setting [22]; 1.02 under setting [23]. Also, the normalized growth (S. cerevisiae strains, strain wild type, hits give low values) was 1.01.
